Experimental data: PubChem BioAssay (NCI)
This is part of a sample that, as a whole, favours compounds with a hit. Of some 83,000 tested, about 20% had one in any assay.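 96-well plates, one dose, 48 hours. Percent growth reported; active if below 10.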 Calls of active or inactive are those of the source.

What was measured:
Experiment in all cases: NCI-60 one-dose screen, 48 h (100 = growth as untreated, 0 = no growth, -100 = all killed)
Settings in all cases: 10 µM unless noted
HCT-15 colon = tested on: HCT-15 colon
HT29 colon = tested on: HT29 colon
SNB-75 CNS = tested on: SNB-75 CNS
SNB-19 CNS = tested on: SNB-19 CNS
U251 CNS = tested on: U251 CNS
PC-3 prostate = tested on: PC-3 prostate
SK-MEL-5 melanoma = tested on: SK-MEL-5 melanoma
UACC-62 melanoma = tested on: UACC-62 melanoma
LOX IMVI melanoma = tested on: LOX IMVI melanoma
SK-MEL-28 melanoma = tested on: SK-MEL-28 melanoma
SK-MEL-2 melanoma = tested on: SK-MEL-2 melanoma
EKVX NSCLC = tested on: EKVX NSCLC
SN12C renal = tested on: SN12C renal
UO-31 renal = tested on: UO-31 renal
TK-10 renal = tested on: TK-10 renal
ACHN renal = tested on: ACHN renal
CAKI-1 renal = tested on: CAKI-1 renal
CCRF-CEM leukemia = tested on: CCRF-CEM leukemia
MOLT-4 leukemia = tested on: MOLT-4 leukemia

Measured: growth

CC1(C)CC(O)CCCCCCOc2c(CN)cccc2NC(=O)c2nc(cnc2N)-c2ccc(cc2)S1(=O)=O (centres undefined)
active: HCT-15 colon -14.4% | HT29 colon 9.7% | SNB-19 CNS 8.06% | U251 CNS -26.6% | SK-MEL-5 melanoma -31.7% | CCRF-CEM leukemia -8.71% | MOLT-4 leukemia 2.43%
inactive: SNB-75 CNS 53.7% | PC-3 prostate 22.6% | UACC-62 melanoma 41.3% | LOX IMVI melanoma 13% | SK-MEL-28 melanoma 43.4% | SK-MEL-2 melanoma 25.4% | EKVX NSCLC 86.2% | SN12C renal 20.1% | UO-31 renal 27.8% | TK-10 renal 34.7% | ACHN renal 24.7% | CAKI-1 renal 18.1%

COc1ccc(N2CCN(c3ccc(NC4=C(Cl)C(=O)c5ncccc5C4=O)cc3)CC2)cc1
inactive: HCT-15 colon 40.9% | HT29 colon 49.9% | SNB-75 CNS 52.8% | SNB-19 CNS 29.4% | U251 CNS 26.7% | PC-3 prostate 53% | SK-MEL-5 melanoma 50.5% | UACC-62 melanoma 34.1% | LOX IMVI melanoma 35.3% | SK-MEL-28 melanoma 71% | SK-MEL-2 melanoma 71.8% | EKVX NSCLC 78.8% | SN12C renal 45.5% | UO-31 renal 46.2% | TK-10 renal 74.8% | ACHN renal 67.3% | CAKI-1 renal 61.1% | CCRF-CEM leukemia 24.6% | MOLT-4 leukemia 53.3%

O=c1[nH]nc(-c2ccccc2)c2sc3ncc(-c4ccc(Br)cc4)n3c12
inactive: HCT-15 colon 94.5% | SNB-75 CNS 19.7% | SNB-19 CNS 44.7% | U251 CNS 38.9% | PC-3 prostate 50.2% | SK-MEL-5 melanoma 78.9% | UACC-62 melanoma 47.5% | LOX IMVI melanoma 36.9% | SK-MEL-28 melanoma 57.6% | SK-MEL-2 melanoma 18.4% | EKVX NSCLC 67.3% | SN12C renal 46.1% | UO-31 renal 73.3% | TK-10 renal 109% | ACHN renal 75.7% | CAKI-1 renal 56.1% | CCRF-CEM leukemia 22.4% | MOLT-4 leukemia 41.7%
active: HT29 colon 9.13%

O=C(/C=C(/C=C/c1csc2ccccc12)OB(F)F)/C=C/c1csc2ccccc12
inactive: HCT-15 colon 11.4% | HT29 colon 15.7% | SNB-75 CNS 16.5% | SNB-19 CNS 48.2% | U251 CNS 17.1% | PC-3 prostate 20.3% | SK-MEL-5 melanoma 31.5% | SK-MEL-2 melanoma 73.1% | EKVX NSCLC 23.7% | TK-10 renal 23.7% | CAKI-1 renal 10.1%
active: UACC-62 melanoma 6.2% | LOX IMVI melanoma -3.05% | SK-MEL-28 melanoma 4.8% | SN12C renal -9.88% | UO-31 renal -5.1% | ACHN renal 7.13% | CCRF-CEM leukemia -20.5% | MOLT-4 leukemia -18.6%

COc1ccc(C(=O)Nc2cccc(C3CCc4c(cc(OC)c(OC)c4OC)O3)c2)cc1 (centres undefined)
inactive: HCT-15 colon 30.2% | HT29 colon 17.6% | SNB-75 CNS 26.3% | SNB-19 CNS 53.3% | U251 CNS 36.4% | PC-3 prostate 49.3% | SK-MEL-5 melanoma 60.2% | UACC-62 melanoma 38.7% | LOX IMVI melanoma 50.3% | SK-MEL-28 melanoma 61.4% | SK-MEL-2 melanoma 37.9% | EKVX NSCLC 54.7% | SN12C renal 69.6% | UO-31 renal 53.9% | TK-10 renal 80.8% | ACHN renal 68.9% | CAKI-1 renal 54.3% | CCRF-CEM leukemia 36.5% | MOLT-4 leukemia 22.5%

C/C(=N\NC(=O)CSc1nc2ccccc2c(=O)n1CCc1ccc(S(N)(=O)=O)cc1)c1ccccn1
inactive: HCT-15 colon 26.8% | HT29 colon 31.5% | SNB-75 CNS 74.5% | SNB-19 CNS 46.6% | U251 CNS 31.8% | PC-3 prostate 50.7% | SK-MEL-5 melanoma 24.9% | UACC-62 melanoma 19.5% | LOX IMVI melanoma 13.8% | SK-MEL-28 melanoma 37.6% | SK-MEL-2 melanoma 47.2% | EKVX NSCLC 30.5% | SN12C renal 38.5% | UO-31 renal 29.8% | TK-10 renal 34.5% | ACHN renal 21.2% | CAKI-1 renal 37.6% | CCRF-CEM leukemia 20.6% | MOLT-4 leukemia 17.7%

CCCCC[n+]1ccc(SCC(=O)N(C)c2ccc(Oc3ccccc3)cc2)c2ccccc21
inactive: HCT-15 colon 100% | HT29 colon 101% | SNB-75 CNS 115% | SNB-19 CNS 89.1% | U251 CNS 95.8% | PC-3 prostate 103% | SK-MEL-5 melanoma 95.2% | UACC-62 melanoma 75.4% | LOX IMVI melanoma 102% | SK-MEL-28 melanoma 108% | SK-MEL-2 melanoma 106% | EKVX NSCLC 114% | SN12C renal 95.5% | UO-31 renal 86.9% | TK-10 renal 99.6% | ACHN renal 107% | CAKI-1 renal 93.5% | CCRF-CEM leukemia 85% | MOLT-4 leukemia 82%

CCCCCN1C=C/C(=C\C(=O)N2CCCc3ccccc32)c2ccccc21
inactive: HCT-15 colon 102% | HT29 colon 73.2% | SNB-75 CNS 108% | SNB-19 CNS 93.9% | U251 CNS 87.6% | PC-3 prostate 86.7% | SK-MEL-5 melanoma 92.7% | UACC-62 melanoma 75.2% | LOX IMVI melanoma 87.3% | SK-MEL-28 melanoma 104% | SK-MEL-2 melanoma 90.9% | EKVX NSCLC 76.4% | SN12C renal 89.9% | UO-31 renal 75.5% | TK-10 renal 105% | ACHN renal 106% | CAKI-1 renal 80.3% | CCRF-CEM leukemia 69.7% | MOLT-4 leukemia 78.5%

O=S(=O)(NCCNc1nccc(-c2c(-c3cccc(O)c3)nc3occn23)n1)c1ccccc1
inactive: HCT-15 colon 103% | HT29 colon 38.1% | SNB-75 CNS 87.8% | SNB-19 CNS 94.8% | U251 CNS 95.4% | PC-3 prostate 85.3% | SK-MEL-5 melanoma 33.7% | LOX IMVI melanoma 53.7% | SK-MEL-28 melanoma 34.1% | SK-MEL-2 melanoma 61.3% | EKVX NSCLC 109% | SN12C renal 72.7% | UO-31 renal 101% | TK-10 renal 130% | ACHN renal 82.1% | CAKI-1 renal 78.3% | CCRF-CEM leukemia 80.9% | MOLT-4 leukemia 94.2%
active: UACC-62 melanoma 8.22%

COc1cccc(-c2ccc3c(c2)NC(=O)/C3=C\c2ccc[nH]2)c1
inactive: HCT-15 colon 20.7% | HT29 colon 23.6% | SNB-75 CNS 44% | SNB-19 CNS 81.6% | U251 CNS 83.5% | PC-3 prostate 70.1% | SK-MEL-5 melanoma 11% | UACC-62 melanoma 44.3% | LOX IMVI melanoma 50.5% | SK-MEL-28 melanoma 70.7% | SK-MEL-2 melanoma 52.7% | EKVX NSCLC 26.1% | SN12C renal 69.2% | UO-31 renal 52.7% | TK-10 renal 27.1% | ACHN renal 40.2% | CAKI-1 renal 28.3% | CCRF-CEM leukemia 19% | MOLT-4 leukemia 34.4%

O=C(Nc1ccccc1C(=O)N/N=C(\c1ccccc1)c1ccccn1)c1ccc(F)cc1
active: SK-MEL-5 melanoma -7.66% | UACC-62 melanoma 1.28% | LOX IMVI melanoma 8.38% | UO-31 renal 1.98% | CAKI-1 renal 5.29% | CCRF-CEM leukemia 4.15%
inactive: HCT-15 colon 32.5% | HT29 colon 25.2% | SNB-75 CNS 16.2% | SNB-19 CNS 25.5% | U251 CNS 17.8% | PC-3 prostate 36.5% | SK-MEL-28 melanoma 33.7% | SK-MEL-2 melanoma 37.2% | EKVX NSCLC 16.8% | SN12C renal 26.6% | TK-10 renal 49.1% | ACHN renal 14.1% | MOLT-4 leukemia 12.8%

N/C(=N\C(N)=N\c1nc2ccccc2s1)c1cccc(Cl)c1
inactive: HCT-15 colon 32.1% | HT29 colon 95.1% | SNB-75 CNS 95.2% | SNB-19 CNS 97.1% | U251 CNS 48.3% | PC-3 prostate 45% | SK-MEL-5 melanoma 104% | UACC-62 melanoma 86.2% | LOX IMVI melanoma 44.1% | SK-MEL-28 melanoma 104% | SK-MEL-2 melanoma 100% | EKVX NSCLC 83.3% | SN12C renal 38.5% | UO-31 renal 33.2% | TK-10 renal 111% | ACHN renal 75.5% | CAKI-1 renal 33.2% | CCRF-CEM leukemia 73.3% | MOLT-4 leukemia 72.5%

COc1cc2c(=O)n(CCCN(C)C)c3c4cc5c(cc4ccc3c2cc1OC)OCO5
inactive: HCT-15 colon 52.1% | HT29 colon 30.5% | SNB-75 CNS 90.2% | SNB-19 CNS 52.6% | U251 CNS 55.8% | PC-3 prostate 50.8% | SK-MEL-5 melanoma 71% | UACC-62 melanoma 59.4% | LOX IMVI melanoma 36.3% | SK-MEL-28 melanoma 87.2% | SK-MEL-2 melanoma 89% | EKVX NSCLC 85% | SN12C renal 50.4% | UO-31 renal 41.9% | TK-10 renal 84.5% | ACHN renal 36.8% | CAKI-1 renal 62% | CCRF-CEM leukemia 13.8%
active: MOLT-4 leukemia -9.29%

COc1ccc(C(=O)CSc2nc(-c3cc(OC)ccc3OC)cc(-c3ccc(Cl)cc3)c2C#N)cc1
inactive: HCT-15 colon 62.7% | HT29 colon 48.3% | SNB-75 CNS 30.9% | SNB-19 CNS 40.3% | U251 CNS 35.7% | PC-3 prostate 56.8% | SK-MEL-5 melanoma 36.6% | UACC-62 melanoma 16.8% | LOX IMVI melanoma 68.5% | SK-MEL-28 melanoma 32.1% | SK-MEL-2 melanoma 70.8% | EKVX NSCLC 79.7% | SN12C renal 42.6% | UO-31 renal 45.9% | TK-10 renal 61.9% | ACHN renal 31% | CAKI-1 renal 64.9% | CCRF-CEM leukemia 98.2% | MOLT-4 leukemia 94.3%

Cc1cc2nc3c4cc([N+](=O)[O-])ccc4n(CCN(C)C)c3nc2cc1C
active: HCT-15 colon -15.7% | HT29 colon 4.93% | SNB-75 CNS -6.58% | SNB-19 CNS 8.53% | U251 CNS 1.87% | PC-3 prostate -0.344% | SK-MEL-5 melanoma -73.4% | UACC-62 melanoma -58.7% | LOX IMVI melanoma -48.7% | SK-MEL-28 melanoma 2.33% | SK-MEL-2 melanoma -56.5% | EKVX NSCLC -3.49% | SN12C renal 1.16% | UO-31 renal -41.9% | TK-10 renal -5.99% | ACHN renal -13% | CAKI-1 renal -15.7% | CCRF-CEM leukemia 3.84% | MOLT-4 leukemia 1.36%

CCCCCN1C=C/C(=C\C(=O)N(C)c2ccc(Oc3ccccc3)cc2)c2ccccc21
inactive: HCT-15 colon 98.4% | HT29 colon 53.6% | SNB-75 CNS 104% | SNB-19 CNS 88.2% | U251 CNS 80.1% | PC-3 prostate 77.6% | SK-MEL-5 melanoma 62.6% | UACC-62 melanoma 76.9% | LOX IMVI melanoma 86.6% | SK-MEL-28 melanoma 102% | SK-MEL-2 melanoma 98% | EKVX NSCLC 56.6% | SN12C renal 87.5% | UO-31 renal 85.3% | TK-10 renal 92.1% | ACHN renal 102% | CAKI-1 renal 93.1% | CCRF-CEM leukemia 75.4% | MOLT-4 leukemia 70.8%
